Each sequence was assayed against ST8SIA1 (assay: pooled miR-30 sensor sort-seq; sequence = guide strand). Details: shRNA.
Further: reference of the scale not given here.

| Sequence | sensor-assay potency score (higher = more potent) |
| --- | --- |
| TAAGTTGAATTGTCAATGGTGA | -0.263 |
| TAGCTGTCACTAACTGACTTTT | -1.28 |
| TTGTCCACAAATGTCTTTCTGG | -0.546 |
| TTGACAATCAGCAACACTTTTA | -1.09 |
| TAAGACGTTGTCATAGTAGTGG | 0.604 |
| TTTGCTTCATCTATTTGACGGC | 0.566 |
| TTTGTTTCCTGAACGCTCTGGC | 0.807 |
| TTTGATTGGCACCAACATCTGA | -0.123 |
| TTGATTGGCACCAACATCTGAC | -0.0698 |
| TGACAGTGTATAATAAACCCTC | -0.586 |
| TTAGCTGTCACTAACTGACTTT | 0.0924 |

The sequences below were run against ST8SIA4 in the same assay as above. Details: shRNA.

| Sequence | sensor-assay potency score (higher = more potent) |
| --- | --- |
| TTTGATAGGAACTTTGTTGGTC | 0.701 |
| TCTTTTGATAGGAACTTTGTTG | -0.556 |
| TTAACTACAGAAAATATCGGTC | 0.169 |
| TTGAAATTAATCATCTCTGTTT | 0.14 |
| TTATGTAGCACATTTAATGTTT | -0.574 |
| TACATGAGAAGACCTGTGCTGG | -0.695 |
| ATTGTGACTGTCAATCTCCTTT | -0.228 |
| TTCTATTTGAATAACAAGGGGA | -0.346 |
| TTTAACTACAGAAAATATCGGT | 0.525 |
| TTGACCACTGACACATCTCGTT | 0.237 |
| TTTCCAACCTTCTACATTGTGC | -0.709 |

These sequences were tested against STAC in the same assay as above. Details: shRNA.

| Sequence | sensor-assay potency score (higher = more potent) |
| --- | --- |
| TACATTTCTTCTAAGATGCTGT | 0.11 |
| TTTATAGTCCTACTGCTGCTGC | -0.661 |
| TTGTAGTCTCTGAACAAAGTTG | -1.06 |
| TTTCATGTCTTCGCTGTTGGTT | 0.0863 |
| TTGTACAAGGCAACATAGGTGT | -0.164 |
| TTGTCAGCACTTTTGCTCCGTA | -0.694 |
| TTCTTCTTCAGAACTCACGCAG | 0.0195 |
| TTGCAGTTTCATGTCTTCGCTG | 0.116 |
| TCTTGAAAGAAAGTGATCGTTT | -0.172 |
| TTTGTTGTAGTCTCTGAACAAA | -1.36 |
| TTCCAAATCTTCATTCTCCTGT | 0.665 |
| TATGTAAACACGCTGTTGCTGC | -0.123 |

What follows are sequences tested against STAP2 in the same assay as above. Details: shRNA.

| Sequence | sensor-assay potency score (higher = more potent) |
| --- | --- |
| TCTCATAGTAGTGTGAAGGCAG | 0.0304 |
| TAGAGGAAGCCACATCTTGGTT | -1.31 |
| TTGAGCTTCTCCACGTGCTGGA | 0.441 |
| TTCCACGTAGCCTAGCACCTTC | -0.0469 |

— the OligoGym collection
